This note sets out measurements from PubChem BioAssay (Tox21).

Results filed as inconclusive are left out. Activity calls are given as the source filed them. Unless noted, the call rests on the fitted dose curve; in most records, active means well fitted curve in the direction sought with a large enough effect in the repeat runs; inconclusive means weak or mixed curves; inactive means no such curve, though single readings can be large; an effect the other way counts as inactive or inconclusive.

The nature of experiment [1]: qHTS assay to identify small molecule agonists of the peroxisome proliferator-activated receptor delta (PPARd) signaling pathway - cell viability counter screen (AID 743211). Further: nearly all actives have a fitted effect of over 55% in size. In outline:
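Viability of GeneBLAzer PPARd UAS-bla HEK293H cells was assessed after 17 h compound incubation at 37C, using CellTiter-Glo reagent added after the reporter read and luminescence recorded 30 min later.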
In general terms: In qHTS, concentration-response curves come from the screen itself.

A short description of experiment [2]: qHTS assay to identify small molecule antagonists of the peroxisome proliferator-activated receptor delta (PPARd) signaling pathway - cell viability counter screen (AID 743213). Further: nearly all actives have a fitted effect of over 50% in size. In outline:
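CellTiter-Glo was added to PPARd-bla HEK293H wells following 17 h compound treatment in the presence of 300 nM L165041. Luminescence was recorded after 30 min at room temperature.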

Experiment [3] deals with Bile acid receptor (Homo sapiens) (UniProt Q96RI1). Nature of the experiment: qHTS assay to identify small molecule antagonists of the farnesoid-X-receptor (FXR) signaling pathway (AID 743217; active means well fitted inhibition curve with a large enough effect in the signal ratio in the repeat runs, not every such curve was filed as active; the % refers to the signal ratio). The gist of the method:
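FRET fluorescence after 2 h room-temperature LiveBLAzer loading gives the readout. Prior step: FXR-bla HEK 293T cells, seeded and incubated 5 h, received test compounds plus 50 uM final CDCA for 16 h at 37 °C.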

Experiment [4] in a line: qHTS assay to identify small molecule agonists of the farnesoid-X-receptor (FXR) signaling pathway - cell viability counter screen (AID 743218). Further: nearly all actives have a fitted effect of over 45% in size. The gist of the method: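 Readout: CellTiter-Glo luminescence, 30 min RT, multiplexed after the FXR-bla FRET reading. HEK 293T FXR-UAS-bla cells received compound 5 h post-plating and were incubated 16 h at 37 C.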
The nature of experiment [5]: qHTS assay to identify small molecule antagonists of the farnesoid-X-receptor (FXR) signaling pathway - cell viability counter screen (AID 743221; active means well fitted cell-killing curve with a large enough effect in the repeat runs, not every such curve was filed as active; further: nearly all actives have a fitted effect of over 50% in size; further: potency means the concentration at half of the fitted maximal effect). In outline: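 Quantitative HTS of the Tox21 10K library run in parallel with the beta-lactamase reporter read. HEK 293T cells carrying a UAS-driven bla reporter got compound and 50 uM CDCA (final) for 16 h; ATP-based luminescence followed.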

Experiment [6] addresses Vitamin D3 receptor (Homo sapiens) (UniProt P11473). Kind of experiment: qHTS assay to identify small molecule agonists of the vitamin D receptor (VDR) signaling pathway (AID 743222; calls by dose curve). In outline:
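Following 4 h attachment at 37C, VDR-bla cells (2,000 per well) received DMSO-dissolved compounds or controls. After 16 h incubation, LiveBLAzer B/G FRET substrate was added and fluorescence read 2 h later at room temperature.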

For experiment [7] the target is unchanged. Nature of the experiment: qHTS assay to identify small molecule antagonists of the vitamin D receptor (VDR) signaling pathway (AID 743223; active means well fitted inhibition curve with a large enough effect in the signal ratio in the repeat runs, not every such curve was filed as active; the % refers to the signal ratio). The gist of the method: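 Fluorescence from LiveBLAzer B/G FRET substrate, read after 2 h at room temperature, reflects beta-lactamase reporter activity in VDR-bla cells treated 16 h at 37C with compounds and agonist 1alpha,25-dihydroxyvitamin D3 (3 nM final).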

Experiment [8] in a line: qHTS assay to identify small molecule agonists of the vitamin D receptor (VDR) signaling pathway - cell viability counter screen (AID 743224). Further: series mostly up to about 63 µM; nearly all actives have a fitted effect of over 50% in size. The gist of the method:
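In parallel with the bla FRET readout, cytotoxicity toward VDR-bla cells after 16 h compound exposure was assessed by CellTiter-Glo, with luminescence recorded after a 30 min room-temperature incubation.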

Experiment [9] can be described thus: qHTS assay to identify small molecule antagonists of the vitamin D receptor (VDR) signaling pathway - cell viability counter screen (AID 743225). Further: nearly all actives have a fitted effect of over 50% in size. In outline:
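Cells (VDR-UAS-bla HEK 293T) are plated, rested 4 h at 37C, dosed with compound and 3 nM final 1-alpha,25-dihydroxy vitamin D3, and incubated 16 h. Viability is taken from CellTiter-Glo luminescence in the reporter wells.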

A short description of experiment [10]: qHTS assay to identify small molecule agonists of the NFkB signaling pathway (AID 1159509; active means well fitted curve in the direction sought with a large enough effect in the signal ratio in the repeat runs, not every such curve was filed as active; the % refers to the signal ratio; further: series mostly up to about 61 µM). In outline: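 Beta-lactamase reporter assay run in quantitative high-throughput format on an NF-kB-responsive ME-180 line, with 5 hr compound treatment and a FRET-based blue/green fluorescence readout.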
Experiment [11] is described as follows: qHTS assay to identify small molecule agonists of the NFkB signaling pathway - cell viability counter screen (AID 1159515; calls by dose curve; further: nearly all actives have a fitted effect of over 55% in size; further: potency means the concentration at half of the fitted maximal effect). In outline: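 Plate 2,000 NFkB-bla ME-180 cells/well; incubate overnight. Add compounds, 5 hr at 37 C. Add FRET substrate, 1.5 hr RT. Add CellTiter-Glo, 30 min RT; read luminescence.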
Experiment [12] in a line: qHTS assay to identify small molecule agonists of the endoplasmic reticulum stress response signaling pathway (AID 1159516; active means well fitted activation curve with a large enough effect in the signal ratio in the repeat runs, not every such curve was filed as active; the % refers to the signal ratio). The gist of the method:
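Beta-lactamase expression from the ER stress response element in HeLa reporter cells is quantified with the LiveBLAzer B/G FRET substrate, read at 405 nm excitation after 2 hr at room temperature, following 5 hr compound treatment at 37 C.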

Experiment [13] can be described thus: qHTS assay to identify small molecule antagonists of the retinoid-related orphan receptor gamma (ROR-gamma) signaling pathway - cell viability counter screen (AID 1159520). Further: nearly all actives have a fitted effect of over 50% in size. Further: potency means the concentration at half of the fitted maximal effect. The gist of the method:
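Tet-on ROR gamma CHO cells (1,000/well) were plated 4 hr, given compounds in DMSO for 2 hr at 37 C, then induced with 1 uM final doxycycline for 16 hr. Viability was read as ATP by CellTiter-Glo luminescence after 30 min.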

Experiment [14] can be described thus: qHTS assay to identify small molecule agonists of the AP-1 signaling pathway - cell viability counter screen (AID 1159525; calls by dose curve; further: nearly all actives have a fitted effect of over 55% in size). The gist of the method:
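Each titration point was normalised to DMSO and tetra n-octyl ammonium bromide controls. The read was Cell Titer Glo luminescence after 30 min at RT, following 5 h compound exposure of ME-180 AP-1-bla cells at 37 °C.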

Experiment [15] is described as follows: qHTS assay to identify small molecule agonists of the AP-1 signaling pathway (AID 1159526; calls by dose curve).
Experiment [16] deals with Peroxisome proliferator-activated receptor delta (Homo sapiens) (UniProt Q03181). Kind of experiment: qHTS assay to identify small molecule agonists of the peroxisome proliferator-activated receptor delta (PPARd) signaling pathway (AID 743212; calls by dose curve;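 further: HEK293H cells with PPARd UAS beta-lactamase reporter GeneBLAzer system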). The gist of the method:
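Beta-lactamase reporter read by fluorescence (LiveBLAzer B/G FRET, 2 h, room temperature). Test agents, in DMSO, incubated at 37 C with PPARd-bla HEK293H cells.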

Experiment [17] has the same target. Kind of experiment: qHTS assay to identify small molecule antagonists of the peroxisome proliferator-activated receptor delta (PPARd) signaling pathway (AID 743215; active means well fitted inhibition curve with a large enough effect in the signal ratio in the repeat runs, not every such curve was filed as active; the % refers to the signal ratio;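 further: cells stimulated with agonist L165041 at 300 nM final during compound exposure; series mostly up to about 62 µM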). In outline: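 Fluorescence from cleaved LiveBLAzer B/G FRET substrate (2 h, room temperature) reports PPARd-driven beta-lactamase in HEK293H UAS-bla cells. Cells had been treated 17 h at 37 C with compound plus 300 nM final L165041.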

Experiment [18] concerns the target Bile acid receptor (Homo sapiens) (UniProt Q96RI1). Nature of the experiment: qHTS assay to identify small molecule agonists of the farnesoid-X-receptor (FXR) signaling pathway (AID 743220; active means well fitted activation curve with a large enough effect in the signal ratio in the repeat runs, not every such curve was filed as active; the % refers to the signal ratio). In outline:
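FXR-UAS-bla HEK 293T cells carrying a UAS-driven beta-lactamase reporter were plated for 5 h at 37C/5% CO2, then exposed to DMSO-dissolved Tox21 10K compounds for 16 h at 37C. A LiveBLAzer B/G FRET substrate was loaded for 2 h at room temperature before fluorescence reading.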

Experiment [19] is described as follows: qHTS assay to identify small molecule agonists of the endoplasmic reticulum stress response signaling pathway - cell viability counter screen (AID 1159517; calls by dose curve). The gist of the method: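 Cytotoxicity of test compounds toward ESRE-bla HeLa cells was assessed after 5 hr exposure. The luminescent CellTiter-Glo signal was measured 30 min after reagent addition.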

Experiment [20] concerns the target Nuclear receptor ROR-gamma (Homo sapiens) (UniProt P51449). Nature of the experiment: qHTS assay to identify small molecule antagonists of the retinoid-related orphan receptor gamma (ROR-gamma) signaling pathway (AID 1159521). In outline: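 RORγ antagonism is scored from reduced reporter luminescence in Tet-on CHO cells. Induction used 1 uM final doxycycline hyclate for 16 h at 37 C, following a 2 h compound exposure.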

Chain of Peroxisome proliferator-activated receptor delta (Homo sapiens) (Q03181 whole entry, looked up): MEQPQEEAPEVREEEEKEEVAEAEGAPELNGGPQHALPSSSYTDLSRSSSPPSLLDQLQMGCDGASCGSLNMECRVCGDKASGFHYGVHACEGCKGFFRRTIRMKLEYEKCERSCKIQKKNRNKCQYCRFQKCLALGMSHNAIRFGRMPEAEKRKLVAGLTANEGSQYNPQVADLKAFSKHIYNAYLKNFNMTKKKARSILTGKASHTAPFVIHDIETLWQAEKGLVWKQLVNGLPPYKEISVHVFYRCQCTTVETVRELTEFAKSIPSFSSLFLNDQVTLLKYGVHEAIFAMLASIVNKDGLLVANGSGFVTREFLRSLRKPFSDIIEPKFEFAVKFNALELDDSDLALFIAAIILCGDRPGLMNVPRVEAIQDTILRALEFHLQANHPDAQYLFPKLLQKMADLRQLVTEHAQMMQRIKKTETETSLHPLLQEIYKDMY
Chain of Bile acid receptor (Homo sapiens) (Q96RI1 whole entry, looked up): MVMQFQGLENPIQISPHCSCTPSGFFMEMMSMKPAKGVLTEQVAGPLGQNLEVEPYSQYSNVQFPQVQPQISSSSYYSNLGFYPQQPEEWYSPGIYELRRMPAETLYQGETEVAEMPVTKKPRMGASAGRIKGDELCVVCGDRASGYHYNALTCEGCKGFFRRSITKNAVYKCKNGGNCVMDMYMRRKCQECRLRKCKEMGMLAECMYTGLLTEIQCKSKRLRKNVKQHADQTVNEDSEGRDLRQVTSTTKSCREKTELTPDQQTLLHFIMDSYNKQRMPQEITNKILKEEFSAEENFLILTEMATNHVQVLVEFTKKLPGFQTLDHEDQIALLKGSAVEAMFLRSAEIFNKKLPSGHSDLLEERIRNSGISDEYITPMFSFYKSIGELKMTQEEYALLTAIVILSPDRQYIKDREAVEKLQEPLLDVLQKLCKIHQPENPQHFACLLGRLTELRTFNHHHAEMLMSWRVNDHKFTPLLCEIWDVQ
Chain of Vitamin D3 receptor (Homo sapiens) (P11473 whole entry, looked up): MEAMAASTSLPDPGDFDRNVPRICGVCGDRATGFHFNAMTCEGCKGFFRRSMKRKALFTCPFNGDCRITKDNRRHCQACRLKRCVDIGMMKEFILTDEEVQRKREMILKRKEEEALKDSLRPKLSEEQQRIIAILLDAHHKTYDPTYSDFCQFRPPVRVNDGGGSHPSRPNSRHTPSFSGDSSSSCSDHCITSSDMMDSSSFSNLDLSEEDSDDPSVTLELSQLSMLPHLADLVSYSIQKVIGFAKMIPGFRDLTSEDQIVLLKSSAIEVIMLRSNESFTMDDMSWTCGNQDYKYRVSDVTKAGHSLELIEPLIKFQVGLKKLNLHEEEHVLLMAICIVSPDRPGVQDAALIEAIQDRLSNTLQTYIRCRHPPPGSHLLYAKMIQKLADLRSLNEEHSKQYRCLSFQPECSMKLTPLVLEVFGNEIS

Take `CNC1CCCN(c2c(F)cc3c(=O)c(C(=O)O)cn(C4CC4)c3c2OC)C1` (stereo unspecified): the Potency entry in [1], in [2], in experiment [4], in [5], in [8] and in experiment [9] was “inactive” in each case. Further, the Potency result in experiment [11], in experiment [12], in experiment [13] and in [14] was “inactive” in each case. The compound was called inactive in [3], in experiment [6], in [7], in [10] and in experiment [15].

As for `CCN(Cc1cccc(S(=O)(=O)O)c1)c1ccc(C(=C2C=CC(=[N+](CC)Cc3cccc(S(=O)(=O)O)c3)C=C2)c2ccccc2S(=O)(=O)[O-])cc1`, the compound was classed as inactive in [16], in experiment [3], in experiment [6], in experiment [7] and in experiment [10]. Besides, the Potency result in experiment [2], in experiment [17], in [4] and in [12] was “inactive” in each case. For the same compound, the figures for the Potency in experiment [5], in experiment [11] and in experiment [13] were 13.9 µM (active), 34.8 µM (active) and 9.72 µM (active), respectively.

`C[C@@H]1[C@H](O)[C@@H](C)/C=C/C=C\C=C\C=C\C=C\C=C\C=C\[C@H](O[C@@H]2O[C@H](C)[C@@H](O)[C@H](N)[C@@H]2O)C[C@@H]2O[C@](O)(C[C@@H](O)C[C@@H](O)[C@H](O)CC[C@@H](O)C[C@@H](O)CC(=O)O[C@H]1C)C[C@H](O)[C@H]2C(=O)O` (stereo in doubt): the Potency entry in [4], in experiment [5], in experiment [9], in experiment [11], in [12] and in [13] was “inactive” in each case. In addition, the Potency result in experiment [14] was “inactive”. In experiment [10], the compound was called inactive.

As for `CC(=O)OCC1=C(C(=O)O)N2C(=O)[C@@H](NC(=O)CSc3ccncc3)[C@H]2SC1`, the compound was classed as inactive in experiment [16], in [3] and in [10]. Further, the Potency entry in experiment [2], in [4], in experiment [5], in experiment [8], in experiment [9] and in experiment [11] was “inactive” in each case. Moreover, the Potency entry in experiment [12], in experiment [13] and in [14] was “inactive” throughout.

As for `CC(=O)OCCC(C)CC(C)(C)C` (stereo unspecified), the Potency entry in [1], in experiment [2], in [17], in experiment [18], in [5] and in [9] was “inactive” each time. In addition, the Potency result in experiment [11], in [19], in [13], in experiment [20] and in [14] was “inactive” throughout. The result in experiment [16], in experiment [3], in [7], in experiment [10] and in experiment [15] was inactive.

`CCCOC(=O)c1c(Cl)c(Cl)c(Cl)c(Cl)c1C(=O)OCCC`: the Potency entry in [1], in experiment [2], in experiment [17], in experiment [5], in [8] and in [11] was “inactive” each time. Also, the Potency result in experiment [12], in [13] and in experiment [14] was “inactive” in each case. For the same compound, the outcome in experiment [16], in experiment [6], in experiment [7] and in [10] was inactive.

As to `CCCCCCCC(=O)OCCCCCC`, the Potency entry in experiment [1], in experiment [2], in experiment [17], in experiment [8], in experiment [9] and in [11] was “inactive” each time. The Potency entry in [19], in [13], in experiment [20] and in experiment [14] was “inactive” throughout. The compound was called inactive in [16], in experiment [6], in experiment [7], in [10] and in [15].

Take `O=c1[nH][nH]c(=O)c2cc([N+](=O)[O-])ccc12`: the call in experiment [16], in experiment [7], in experiment [10] and in experiment [15] was inactive. Moreover, the Potency entry in experiment [2], in experiment [4], in [5], in [8], in experiment [9] and in experiment [11] was “inactive” each time. The Potency result in [12], in experiment [13] and in experiment [14] was “inactive” throughout.

On to `CCN(CC)C(=O)N1CCN(C)CC1`, for which the Potency entry in experiment [1], in experiment [2], in [17], in [5], in experiment [8] and in [9] was “inactive” throughout. Besides, the Potency result in [11], in experiment [19], in experiment [13], in [20] and in experiment [14] was “inactive” each time. In addition, the outcome in experiment [16], in [3], in [6], in experiment [7], in [10] and in experiment [15] was inactive.

As to `O=C(O)CN1C(=O)c2cccc3cccc(c23)C1=O`, the Potency result in experiment [1], in experiment [2], in experiment [17], in [4], in [5] and in [8] was “inactive” throughout. Moreover, the Potency result in experiment [9], in experiment [11], in experiment [19], in experiment [13], in experiment [20] and in experiment [14] was “inactive” throughout. The outcome in experiment [16], in experiment [6], in experiment [7], in experiment [10] and in [15] was inactive.

In the case of `Nc1nc2ccc(OC(F)(F)F)cc2s1`, the Potency entry in experiment [1], in experiment [17], in [5], in experiment [8], in experiment [11] and in [12] was “inactive” in each case. Moreover, the Potency entry in experiment [13] and in [14] was “inactive” each time. The result in experiment [16], in [6], in experiment [7] and in experiment [10] was inactive.

In the case of `COc1ccc(C2C(=O)c3ccccc3C2=O)cc1`, the Potency result in experiment [1], in experiment [2], in experiment [17], in experiment [4], in experiment [5] and in experiment [9] was “inactive” throughout. The Potency entry in [11], in experiment [12] and in [20] was “inactive” each time. Also, the compound was called inactive in experiment [16], in experiment [7], in experiment [10] and in experiment [15].

In the case of `COC(CC(C)CCCC(C)(C)O)OC` (stereo unspecified), the Potency entry in experiment [1], in [2], in experiment [17], in experiment [4], in experiment [5] and in experiment [8] was “inactive” in each case. Further, the Potency entry in experiment [9], in experiment [11], in experiment [12] and in experiment [14] was “inactive” each time. Besides, the compound was classed as inactive in experiment [16], in experiment [10] and in experiment [15].
